# Source: PubChem
# A selection: hits, their analogues and other compounds. The true share with any hit is near 2.8%.
# Pol kappa inh – DNA polymerase kappa (human) inhibition; Q9UBT6; purified Pol kappa, fluorescent DNA synthesis assay, 10 min; Potency, µM (top dose mostly 107 µM), for inactives: at the top dose activity, negative = inhibition, hits mostly inhibitors; 400,000 tested, 0.53% active; further: potency means the concentration at half of the fitted maximal effect; on the % scale 0 is the no-effect control and ±100 the full control effect
#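 Enzyme at 10 nM met test compounds for 15 min at room temperature. Substrate addition (50 nM final) began the reaction, which was monitored by fluorescence at 0 and 10 min.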
# PI5P4K alpha inh – inhibitors of human PI5P4K alpha; PI5P4Kalpha enzyme, ADP-Glo luminescence, 60 min; stronger effect = lower value; P48426; max response, %; 330,000 tested, 1.2% active; active means max response of -50% or lower; inconclusive means between -30% and -50%; inactive means -30% or higher; further: value at the top dose of about 77 µM; on the % scale 0 is the no-effect control and ±100 the full control effect
#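 Quantitative HTS of the MLSMR library against PI5P4Kalpha with substrate. ATP added last at 5 microM final; room temperature, 60 minutes. Remaining ATP depleted, ADP converted and read as luminescence.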
# Pol iota inh – inhibitors of human DNA polymerase iota; Q9UNA4; Pol iota fluorescent replication assay, 10 min; Potency, µM (doses to about 115 µM), for the others: at the top dose activity, negative = inhibition, actives largely listed as inhibitors; 390,000 tested, 1% active; AID 588590; further: potency means the concentration at half of the fitted maximal effect
#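 Fluorescent replication assay read twice, at 0 min and 10 min after adding 50 nM (final) substrate. Enzyme (10 nM) and compounds were first incubated 15 min at room temperature; enzyme-free buffer wells were negative controls.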
# Pol eta inh – blocks human DNA polymerase eta activity; Potency, µM (titrated, usually from 114 µM), without a hit: at the highest dose activity change, negative = inhibition, usual class: inhibitors; Q9Y253; 390,000 tested, 1.2% active; AID 588591; recombinant Pol eta, fluorescent DNA replication assay; further: potency means the concentration at half of the fitted maximal effect; on the % scale 0 is the no-effect control and ±100 the full control effect
# Target sequence (Q9Y253 whole entry, looked up): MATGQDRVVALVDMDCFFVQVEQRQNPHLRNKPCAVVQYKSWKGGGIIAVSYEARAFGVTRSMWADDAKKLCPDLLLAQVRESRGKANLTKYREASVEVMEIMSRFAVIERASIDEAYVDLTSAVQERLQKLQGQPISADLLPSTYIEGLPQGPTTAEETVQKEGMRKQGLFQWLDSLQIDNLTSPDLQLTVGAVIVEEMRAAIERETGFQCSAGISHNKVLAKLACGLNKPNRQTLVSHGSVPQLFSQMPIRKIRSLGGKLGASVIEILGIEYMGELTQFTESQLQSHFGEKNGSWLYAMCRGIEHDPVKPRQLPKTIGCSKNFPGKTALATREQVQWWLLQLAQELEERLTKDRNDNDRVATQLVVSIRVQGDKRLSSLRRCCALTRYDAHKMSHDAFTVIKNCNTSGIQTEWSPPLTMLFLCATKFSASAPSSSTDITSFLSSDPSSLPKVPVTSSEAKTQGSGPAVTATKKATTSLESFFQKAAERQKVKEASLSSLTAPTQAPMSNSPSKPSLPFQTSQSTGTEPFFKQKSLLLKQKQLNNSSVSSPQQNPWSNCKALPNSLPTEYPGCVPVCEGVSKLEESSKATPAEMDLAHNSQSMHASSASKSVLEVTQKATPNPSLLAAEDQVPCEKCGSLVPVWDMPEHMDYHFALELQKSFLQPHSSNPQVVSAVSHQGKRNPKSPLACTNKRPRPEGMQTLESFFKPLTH
#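 Pol eta at 10 nM preincubated with compounds 15 min at room temperature; reaction started with fluorescent substrate (50 nM final) and read kinetically at 0 and 10 min.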
# Pol beta inh-1 – inhibitors of human DNA polymerase beta | Pol beta primer extension/strand displacement, fluorescence kinetic | P06746 | Potency, µM (top dose mostly 114 µM), for the others: at the highest dose activity change, negative = inhibition, usual class: inhibitors | 340,000 tested, 1.3% active | AID 485314; further: potency means the concentration at half of the fitted maximal effect; on the % scale 0 is the no-effect control and ±100 the full control effect
#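 Curves were derived by four-parameter Hill fits of normalized qHTS data. The kinetic fluorescent primer-extension read was taken at 0 and 10 min after 50 nM substrate, following a 15 min room-temperature preincubation of 10 nM enzyme with compounds.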
# WRN helicase inh – WRN helicase (human) inhibition; WRN helicase unwinding, fluorescent forked duplex, kinetic; Q14191; 360,000 tested, 0.46% active; Potency, µM (top dose mostly 114 µM), for inactives: at the top dose activity change, negative = inhibition, usual class: inhibitors; further: potency means the concentration at half of the fitted maximal effect; on the % scale 0 is the no-effect control and ±100 the full control effect; nearly all actives have a fitted effect of over 55% in size
#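 Kinetic red-fluorescence monitoring (525/598 nm) tracks WRN helicase activity after 100 nM fluorophore-quencher forked duplex and 2 mM ATP are added to 20 nM enzyme pretreated 15 min at room temperature with compound.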
# Pol beta inh-2 – Human Pol beta inhibitor hit validation | shares compounds with Pol beta inh-1 | Pol beta primer extension/strand displacement, fluorescence kinetic | Potency, µM, hits mostly inhibitors | 250 tested, 87% active | AID 540280; calls by dose curve; further: potency means the concentration at half of the fitted maximal effect
# Klenow inh – counter-screen for DNA polymerase beta inhibitors: Klenow fragment inhibition; shares compounds with Pol beta inh-1; Klenow exo- polymerase counter-screen, fluorescent DNA substrate; activity change, negative = inhibition, % at 57.1 µM; 250 tested, under 10 active
# HIV RT counter – HIV-1 RT inhibition, pol beta selectivity check. shares compounds with Pol beta inh-1. HIV-1 RT polymerase activity, counter-screen. AID 540301. activity % (negative = inhibition, positive = activation), % at 57.1 µM. 250 tested, under 10 active
# POLB valid – validation of human DNA polymerase beta inhibitors; shares compounds with Pol beta inh-1; radiolabeled primer extension gel assay, phosphorimager; inhibition, % at 10 µM; 110 tested, 91% active;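 active means inhibition at 10 µM of 30% or more; inconclusive means no clear call, values can overlap the other calls; inactive means inhibition at 10 µM under 30%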
# * hit, by the source's call; ? = inconclusive; · = no result shown; [ ] = remark or other dose. Unless noted, the call rests on the fitted dose curve; in most records, active means well fitted curve in the direction sought with a large enough effect; inconclusive means small, poorly fitted or top-dose-only effect, or another doubt; inactive means no such curve, though single readings can be large; an effect the other way counts as inactive or inconclusive.
SMILES,Pol kappa inh,PI5P4K alpha inh,Pol iota inh,Pol eta inh,Pol beta inh-1,WRN helicase inh,Pol beta inh-2,Klenow inh,HIV RT counter,POLB valid
CCOC(=O)NC1(NC(C)C)Oc2ccccc2O1,11%,-4,?,-15%,5%,3%,·,·,·,·
Cc1cc(C)n2nc(SCc3cc(=O)oc4cc(O)ccc34)nc2n1,·,·,·,·,13µM*,·,22*,-27,14,84*
O=C(Cc1ccccc1)NO,-2%[60.1 µM],·,8%,·,·,·,·,·,·,·
O=C(Nc1cc(S(=O)(=O)Nc2ccc(Cl)cc2)ccc1O)c1ccc(S(=O)(=O)N2CCCCCC2)cc1,-21%,-18,?,?,5.6µM*,?,22*,-16,11,67*
CCOC(=O)c1nn(-c2ccccc2C)c(=O)c(C#N)c1C,-7%,-7,-5%,-2%,22%,-3%[57.1 µM],·,·,·,·
CCOC(CNC(=O)C(=O)Nc1cc2c3c(c1)CCC(=O)N3CCC2)OCC,-10%,1,?,-10%,32%,7%,·,·,·,·
Nc1c(C(=O)NC2CC2)sc2nc3c(c(-c4ccco4)c12)CC/C3=C/c1ccco1,0.71µM*,-96*,?,0.71µM*,0.63µM*,50µM*,28*,-22,?,100*
CCOC(=O)N1CCN(C(=O)CSCc2nc(-c3ccccc3C)oc2C)CC1,-11%,·,8%,-7%,-1%,2%,·,·,·,·
O=C(O)c1cn(Cc2ccccn2)c(=O)c2ccccc12,3%,1,31%,-3%,10%,5%,·,·,·,·
COc1ccc(C(=O)Oc2c(Sc3ccccc3)c(C)nn2-c2ccccc2)c(OC)c1,-18%,·,?,?,29%,·,·,·,·,·
N#Cc1c2nc3ccccc3nc2n2cc(NC(=O)c3ccc(F)cc3)ccc12,?,?,?,35µM*,6.3µM*,20µM*,10*,-19,0,·
Cn1c(SCC(=O)Nc2ccc3nc(SCC(=O)N4CCCC4)sc3c2)nnc1-c1ccc(N)cc1,50µM*,?,5.6µM*,?,7.9µM*,?,7.1*,5,8,·
CCCCCn1c(N)c(-c2nc3ccccc3o2)c2c([N+](=O)[O-])nn(C)c(=O)c21,-12%,-3,-2%,?,1.4µM*,-31%,11*,-14,8,·
COc1ccc(OCC(=O)OCCN2C(=O)c3ccccc3C2=O)cc1,-1%,2,5%,-12%,20µM*,-13%,32*,-23,-19,85*
COc1ccccc1-c1ccc(Nc2ccc(C(=O)N3CCOCC3)cc2)nn1,-2%,5,-1%,-17%,-9%,12%,·,·,·,·
O=C(NCCc1ccccc1)c1ccc2c(c1)N(Cc1ccc(Cl)cc1)C(=O)CS2,-3%,·,-5%,-11%,2%,·,·,·,·,·
Cc1c(CCO)sc[n+]1CC(=O)c1ccccc1,-6%,·,?,·,·,·,·,·,·,·
CC(C)C(NC(=O)OCc1ccccc1)C(=O)OCC(=O)NCc1ccco1 (stereo unspecified),?,?,?,8.9µM*,20µM*,?,?,-20,8,84*
Cc1cc(C)c(S(=O)(=O)NCCc2cc3c(C)ccc(C)c3[nH]c2=O)c(C)c1,-13%,·,16%,-12%,?,·,·,·,·,·
CC(C)CCNC(=O)C1(C)CCN1Cc1ccc2ccccc2c1 (stereo unspecified),·,9,·,·,·,-5%[57.1 µM],·,·,·,·
COc1cccc2sc(Nc3nnc(-c4ccc(F)cc4)o3)nc12,-22%,?,-23%,50µM*,13µM*,-27%,35*,-3,97,85*
CCn1c(C)c(C)c2cc(C(=O)NCc3ccc(OC)cc3OC)ccc21,-5%,·,-11%,-17%,-1%,·,·,·,·,·
Cc1cc(SCC(=O)c2ccc(O)c(O)c2)nc2ccccc12,50µM*,-22,40µM*,11µM*,14µM*,?,11*,-20,?,·
CC(C)n1c(=S)[nH]c2scc(-c3cccs3)c2c1=O,?,-82*,20µM*,18µM*,7.9µM*,-33%,22*,4,10,98*
COc1ccc(NC(=O)CCc2nnc3ccc(NCc4ccco4)nn23)cc1,-7%,-1,13%,5%,-17%,-3%,·,·,·,·
SMILES,Pol kappa inh,PI5P4K alpha inh,Pol iota inh,Pol eta inh,Pol beta inh-1,WRN helicase inh,Pol beta inh-2,Klenow inh,HIV RT counter,POLB valid
COc1ccc2cc3cc(C(=O)Nc4ccc5c(c4)OCCO5)oc3nc2c1,-13%,-4,?,11µM*,13µM*,-32%[57.1 µM],?,8,27,·
C=CCn1c(SCc2cc(=O)n3ccsc3n2)nnc1C1CCCCC1,?,·,25µM*,79µM*,20µM*,4%[11.6 µM],?,-22,24,87*
COc1ccccc1/C=N/Nc1nncc2ccccc12,-12%,4,63%,3%,3%,-33%[57.1 µM],·,·,·,·
N=C1C(c2nc3ccccc3s2)=C(O)CN1NC(=O)c1c[nH]c2ccccc12,-22%,-16,?,-20%,13µM*,-13%,25*,-11,46,52*
C=CCOc1ccc(C=Nc2ccc(C)c(Cl)c2)c(O)c1,-9%,2,7%,-22%,40%,-2%,·,·,·,·
Cc1ccc(O)c(C(=O)c2cnn(C(=O)COc3ccc(Cl)cc3)c2)c1,-3%,-18,14%,?,5.6µM*,-17%[57.1 µM],14*,-13,16,·
O=C(Nc1ccc2nn(-c3ccccc3)nc2c1)c1ccc(Br)o1,?,·,?,79µM*,20µM*,-32%,20*,-18,12,·
CC(C)C(=O)N/N=C/c1ccc(OCc2ccccc2)cc1,-17%,-4,11%,-11%,19%,-3%,·,·,·,·
CC(C)CN(C(=O)COC(=O)c1cc2c(s1)CCC2)C1CCS(=O)(=O)C1 (stereo unspecified),40µM*,-62*,20µM*,3.5µM*,13µM*,?,22*,9,7,·
